These results are taken from PubChem BioAssay (NCI).

Molecules are shown by their SMILES. About 83,000 compounds went through this panel and 20% of them were active in at least one assay; those are over-represented in the sample as a whole.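 Method: cells in 96-well plates; compound added at one concentration; 48 h incubation; percent growth measured; values under 10 scored active.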 A number with no mark means an inactive call. The source made the active and inactive calls.

In this assay the test system is BT-549 breast. Briefly: NCI-60 one-dose screen, 48 h (100 = growth as untreated, 0 = no growth, -100 = all killed). The note with it: 10 µM unless noted. How it is done: Growth inhibition of the BT-549 human tumor cell line is measured as a screen for anti-cancer activity. Cells are grown in 96 well plates and exposed to the test compound for 48 hours. Compounds are tested at a single concentration, which is 10^-5 M for most compounds. The reported endpoint is percent growth (GI% or GIPRCNT), where numbers from 0 - 100% represent growth inhibition, and numbers from -100% - 0 represent cell death. For example, a value of 40 represents 60% growth inhibition. A value of 0 means no net growth occurred over the course of the experiment. A value of -40 indicates 40% of cells at the beginning of the experiment died by the end of the experiment. A value of -100 means all cells are dead at the end of the experiment.
NCI-60 Human Tumor Cell Lines Screen was performed using the standard one-dose NCI protocol, which is described in more detail at https://dtp.cancer.gov/discovery_development/nci-60/default.htm.
Compounds with GIPRCNT values below 10 were considered active. Activity score was based on GIPRCNT using the following formula: […]
Score is 0 for GIPRCNT values of 100 or above, 50 for GIPRCNT values of 0, and 100 for GIPRCNT values of -100.
Take `CCn1c(SCC(=O)Nc2cc(C(F)(F)F)ccc2Cl)nc2ccccc2c1=O`: the growth was 64.3%.

On to `O=C(CSc1ncccc1C(=O)O)Nc1ccc(Oc2ccccc2)cc1`, for which the growth was 97.8%.

As for `Cc1cccc2c(=O)c3c(sc12)c(NCCN)nc1ccccc13`, the growth is 72.1%.

For `CCOc1ccc(Nc2ccnc3cc(Cl)ccc23)cc1`, the growth was 14.4%.

For `Cc1ccc(C2CC(c3ccc(Nc4nc(NCCO)nc(Nc5ccc(Cl)cc5)n4)cc3)=NN2c2cc(Cl)cc(Cl)c2)cc1` (stereo not given), the growth was 95.9%.

As to `O=C(NC1C(O)OC(CO)C(O)C1O)NS(=O)(=O)c1ccc(Cl)cc1` (stereo not given), the growth is 108%.

Consider `CN(C)c1ccc(N=Cc2ccc(N3CCOCC3)cc2)cc1`, for which the growth was 95.1%.

In the case of `COCCN(C(=O)Cc1cccs1)C(C(=O)NCc1ccc(OC)cc1)c1ccc(C(C)C)cc1` (stereo not given), the growth was 93.9%.

As for `Brc1ccc(Oc2ccc(Nc3ncnc4onc(-c5ccccc5)c34)cc2)cc1`, the growth was 102%.

As to `CC(=O)Nc1nc2c(s1)CCc1c-2cn(S(=O)(=O)c2ccccc2)c1-c1ccccc1`, the growth was 97.7%.

On to `COc1ccc(Cn2cc(Cn3cc(C=C4C(=O)NC(=O)NC4=O)c4ccccc43)nn2)cc1`, for which the growth was 99.5%.

As to `CCOC(=O)C1(Cc2ccccc2)CCN(Cc2cccc(OC)c2O)CC1`, the growth was 50.4%.

As to `COC(=O)/C(CCC=C(C)C)=C1\[C@@H](OC(C)=O)C[C@@]2(C)[C@H]1C[C@@H](O)[C@H]1[C@@]3(C)CC[C@H](NCCO)[C@@H](C)[C@@H]3CC[C@@]12C`, the growth was 114%.

As for `COc1ccc(C(=O)C2CC2c2ccc(Cl)cc2)cc1` (stereo not given), the growth was 57.3%.

As to `CCOC(=O)c1sc(-c2ccc(OS(=O)(=O)C[C@]34CCC(CC3=O)C4(C)C)c(C=O)c2)nc1C`, the growth is -13.5% (active).

Regarding `COc1ccc(C2=C(c3cccc(OC)c3)C(=O)c3ccc(C)nc3C2=O)cc1`, the growth was 57.5%.

As to `COC(=O)c1c2c(c(C)[n+]([O-])c1C)C(=O)C=C(NCc1ccccc1)C2=O`, the growth is -67.5% (active).

On to `CCOC(=O)c1cc2c(n1Cc1ccccc1)-c1oncc1CCC2`, for which the growth was 101%.

With `COc1cccc(C2=NN3C(C2)c2ccccc2OC3c2ccc(/C=C3\SC(=O)NC3=O)cc2)c1` (stereo not given), the growth was 97.1%.

`O=S1(=O)N(Cc2ccccc2)[C@@H](Cc2ccccc2)C2O[C@H]2[C@H](Cc2ccccc2)N1Cc1ccccc1` (stereo not given in full): the growth was 63.1%.

Turning to `Clc1ncccc1Nc1ccc2nnc(-c3ccncc3)n2n1`, the growth was 108%.

Turning to `Brc1ccc(Nc2nc3ccccc3nc2Nc2ccc(Br)cc2)cc1`, the growth is -12.6% (active).

For the molecule `Cc1ccc(OCCCCCCNCCO)c(C)c1`, the growth was 27.6%.

For the molecule `CCOC(=O)c1cc2c(n1Cc1cccc(OC)c1)-c1oncc1CCC2`, the growth was 42.4%.

On to `COc1ccc(/C=C2\SC(=Nc3ccccc3)NC2=O)cc1`, for which the growth is -72.2% (active).

With `Nc1nonc1-n1nncc1-c1cccnc1`, the growth is 105%.

On to `CCCCCCc1cc2cc(-c3nc4ccccc4[nH]3)c(=Nc3ccccc3C)oc2cc1O`, for which the growth is 77.3%.

Regarding `COc1ccc(OC)c(N(CCN2C(=O)c3ccccc3C2=O)C(=O)CCl)c1`, the growth is 92.4%.

In the case of `Nc1ccc(-c2nc3cc(Oc4ccc(Oc5ccc6[nH]c(-c7ccc(N)cc7)nc6c5)cc4)ccc3[nH]2)cc1`, the growth is 105%.

With `COc1cc(NC(=O)CCSc2nc3ccccc3c(=O)n2CCc2ccccn2)cc(OC)c1OC`, the growth was 73.4%.

Regarding `CCOC(=O)C1=CN(C)C=C(C(=O)OCC)C1c1cc(Br)c(OCC)c(OC)c1`, the growth was 84.9%.

On to `CCN1CCN(C(=S)SCC(=O)Nc2nc3ccc(C)cc3s2)CC1`, for which the growth is 108%.

On to `O=C(Nc1ccc(N2CCNCC2)cc1)c1[nH]ncc1Nc1ncnc2sc3c(c12)CCC3`, for which the growth is 0.151% (active).

For `C1CCN(c2nc(N3CCCCC3)nc(N3CCOCC3)n2)CC1`, the growth is 109%.

Consider `CC(C)Cn1c2c(c(=S)[nH]c1=O)CCC2`, for which the growth was 108%.

As to `Cc1ccc(N=NC2C(=O)N(c3ccc(Cl)cc3)N(c3ccc(Cl)cc3)C2=O)cc1`, the growth is 95.2%.

As for `COc1ccc(/C=C/C(=O)c2ccc(Nc3nc(NCCO)nc(Nc4ccc(Cl)cc4)n3)cc2)cc1`, the growth was 61.3%.

As to `COc1ccc(OC)c(NC(=O)/C(C#N)=C/c2ccco2)c1`, the growth was 84.5%.

As for `COc1cccc(/C(C#N)=C/c2nc3c(N4CCOCC4)nc(Cl)nc3n2C)c1`, the growth was -77% (active).

Take `NCCOc1ncccc1/C=C1\c2ccccc2-c2ccc(F)cc21`: the growth was 82.4%.
